Drawing on article PMC7862700, “An all-to-all approach to the identification of sequence-specific readers for epigenetic DNA modifications on cytosine”, this text covers binding signal for one sequence.

Holding throughout (assay): DAPPL (digital affinity profiling via proximity ligation, sequencing); 10 mM Tris-HCl pH 7.5, 50 mM NaCl, 1 mM DTT, 4% glycerol, room temperature, 30 min; GST-TFs on glutathione beads, 16-mer random dsDNA library, 0.1% formaldehyde crosslink after washing; high values mean tight binding
The target in test [1] is T1, FEV (Homo sapiens, UniProt Q99581 1-238).
T1 sequence: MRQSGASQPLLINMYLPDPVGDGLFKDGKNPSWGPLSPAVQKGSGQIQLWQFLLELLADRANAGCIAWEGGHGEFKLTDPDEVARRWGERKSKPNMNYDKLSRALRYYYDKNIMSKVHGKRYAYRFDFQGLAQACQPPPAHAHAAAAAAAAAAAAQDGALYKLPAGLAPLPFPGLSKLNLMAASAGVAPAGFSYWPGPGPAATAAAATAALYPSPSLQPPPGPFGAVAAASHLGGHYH
The following applies: protein: recombinant; tags: N-terminal GST; dsDNA, one strand shown. In a few lines:
(§1)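 Beads coated with glutathione captured GST-fused human transcription factors that had been expressed in yeast, and the factors were then given DNA barcodes and pooled with a tag-only sample. The pools were incubated with 200 nmole of a random double-stranded 16-mer DNA library in Tris/NaCl/DTT/glycerol buffer for 30 min at room temperature, washed, crosslinked with 0.1% formaldehyde and proximity-ligated with BsaI/T4 ligase at 37 °C for 1 h. PCR amplification and Illumina NextSeq500 sequencing came last. Binding signal is each hexamer's read frequency for a factor divided by its frequency for the tag-only sample.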

Test [2] addresses ETV5 (Homo sapiens, UniProt P41161 1-510). Particulars: protein: recombinant; tags: N-terminal GST; dsDNA, one strand shown. In a few lines:
as §1

Test [3] deals with HSF1 (Homo sapiens, UniProt Q00613 1-529). The following applies: protein: recombinant; tags: N-terminal GST; chain copies: 3; dsDNA, one strand shown. The essentials: as §1
The target in test [4] is T2, SPIC (Homo sapiens, UniProt Q8N5J4 1-248).
T2 sequence: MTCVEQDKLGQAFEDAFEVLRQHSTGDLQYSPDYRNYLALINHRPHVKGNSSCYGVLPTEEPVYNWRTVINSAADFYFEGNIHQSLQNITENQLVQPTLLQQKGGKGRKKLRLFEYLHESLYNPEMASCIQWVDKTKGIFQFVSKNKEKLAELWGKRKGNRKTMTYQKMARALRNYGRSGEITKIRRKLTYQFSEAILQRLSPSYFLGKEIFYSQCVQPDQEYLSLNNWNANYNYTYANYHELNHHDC
Particulars: protein: recombinant; tags: N-terminal GST; dsDNA, one strand shown. The essentials:
as §1

Test [5] concerns the target ELF4 (Homo sapiens, UniProt Q99607 1-663). Particulars: protein: recombinant; tags: N-terminal GST; dsDNA, one strand shown. The essentials:
as §1

Test [6] concerns the target T3, ELK4 (Homo sapiens, UniProt P28324-2 1-405).
T3 sequence: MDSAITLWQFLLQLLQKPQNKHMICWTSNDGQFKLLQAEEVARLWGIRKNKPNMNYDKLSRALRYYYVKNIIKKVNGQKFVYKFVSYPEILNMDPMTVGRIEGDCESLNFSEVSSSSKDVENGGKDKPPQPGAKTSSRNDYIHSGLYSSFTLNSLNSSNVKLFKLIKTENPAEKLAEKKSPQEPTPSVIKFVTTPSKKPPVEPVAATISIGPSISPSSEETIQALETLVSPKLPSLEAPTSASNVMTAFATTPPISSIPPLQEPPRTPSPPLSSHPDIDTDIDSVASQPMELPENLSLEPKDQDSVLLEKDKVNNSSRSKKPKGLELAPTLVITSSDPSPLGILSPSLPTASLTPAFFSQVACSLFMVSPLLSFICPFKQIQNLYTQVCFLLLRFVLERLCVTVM
The following applies: protein: recombinant; tags: N-terminal GST; dsDNA, one strand shown. The essentials: as §1

The target of test [7] is T4, ETV2 (Homo sapiens, UniProt O00321 1-342).
T4 sequence: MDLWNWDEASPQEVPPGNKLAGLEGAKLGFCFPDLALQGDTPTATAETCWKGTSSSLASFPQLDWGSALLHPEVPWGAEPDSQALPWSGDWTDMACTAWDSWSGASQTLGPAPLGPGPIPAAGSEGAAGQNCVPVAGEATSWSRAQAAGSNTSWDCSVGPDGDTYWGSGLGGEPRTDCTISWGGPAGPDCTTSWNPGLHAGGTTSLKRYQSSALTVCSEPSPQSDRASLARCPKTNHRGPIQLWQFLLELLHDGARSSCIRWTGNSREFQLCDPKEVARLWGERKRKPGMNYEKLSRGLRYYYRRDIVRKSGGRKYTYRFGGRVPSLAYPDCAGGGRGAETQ
The following applies: protein: recombinant; tags: N-terminal GST; dsDNA, one strand shown. The essentials: as §1

Test [8] addresses T5, ELF3 (Homo sapiens, UniProt P78545 1-371).
T5 sequence: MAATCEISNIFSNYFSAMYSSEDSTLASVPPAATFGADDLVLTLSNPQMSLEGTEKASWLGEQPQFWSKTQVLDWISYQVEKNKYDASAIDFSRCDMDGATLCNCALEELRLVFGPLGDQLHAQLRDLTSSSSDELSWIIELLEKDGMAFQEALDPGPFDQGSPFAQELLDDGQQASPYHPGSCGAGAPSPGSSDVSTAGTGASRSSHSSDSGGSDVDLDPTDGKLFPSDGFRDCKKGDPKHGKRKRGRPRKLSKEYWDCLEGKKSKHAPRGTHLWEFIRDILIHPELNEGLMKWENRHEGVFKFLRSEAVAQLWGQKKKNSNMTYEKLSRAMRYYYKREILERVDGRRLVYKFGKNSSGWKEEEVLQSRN
Particulars: protein: recombinant; tags: N-terminal GST; dsDNA, one strand shown. In a few lines:
as §1

Test [9] addresses CRX (Homo sapiens, UniProt O43186 1-299). The following applies: protein: recombinant; tags: N-terminal GST; dsDNA, one strand shown. In a few lines: as §1
Test [10] concerns the target ETV1 (Homo sapiens, UniProt P50549 1-477). The following applies: protein: recombinant; tags: N-terminal GST; dsDNA, one strand shown. In a few lines:
as §1

Test [11] deals with T6, ERF (Homo sapiens, UniProt P50548 1-548).
T6 sequence: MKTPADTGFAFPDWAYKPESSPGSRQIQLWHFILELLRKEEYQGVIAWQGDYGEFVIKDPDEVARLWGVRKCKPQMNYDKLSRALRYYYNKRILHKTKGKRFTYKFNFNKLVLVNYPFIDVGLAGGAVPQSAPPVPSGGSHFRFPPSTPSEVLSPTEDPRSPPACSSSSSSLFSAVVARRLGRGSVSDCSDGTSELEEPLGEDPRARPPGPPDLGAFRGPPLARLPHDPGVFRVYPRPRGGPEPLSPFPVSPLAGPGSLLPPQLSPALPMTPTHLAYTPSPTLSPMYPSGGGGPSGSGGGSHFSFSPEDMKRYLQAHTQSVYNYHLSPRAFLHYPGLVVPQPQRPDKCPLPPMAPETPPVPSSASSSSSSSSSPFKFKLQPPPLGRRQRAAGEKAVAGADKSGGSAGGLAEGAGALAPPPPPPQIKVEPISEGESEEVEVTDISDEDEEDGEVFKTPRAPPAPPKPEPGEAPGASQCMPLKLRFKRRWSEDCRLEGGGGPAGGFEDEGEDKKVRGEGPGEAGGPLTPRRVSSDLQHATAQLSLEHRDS
Particulars: protein: recombinant; tags: N-terminal GST; dsDNA, one strand shown. The essentials:
as §1

Test [12] addresses T7, ETV3L (Homo sapiens, UniProt Q6ZN32 1-361).
T7 sequence: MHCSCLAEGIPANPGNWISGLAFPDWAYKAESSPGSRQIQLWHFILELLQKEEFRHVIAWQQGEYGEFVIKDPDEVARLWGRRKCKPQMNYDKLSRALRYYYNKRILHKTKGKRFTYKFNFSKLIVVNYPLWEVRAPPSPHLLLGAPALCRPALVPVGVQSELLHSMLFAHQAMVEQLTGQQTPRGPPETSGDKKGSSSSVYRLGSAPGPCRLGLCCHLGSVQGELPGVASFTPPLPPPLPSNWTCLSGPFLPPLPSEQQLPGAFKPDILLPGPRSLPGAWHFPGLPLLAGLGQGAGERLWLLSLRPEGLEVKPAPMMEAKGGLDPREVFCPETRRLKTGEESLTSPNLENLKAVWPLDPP
Particulars: protein: recombinant; tags: N-terminal GST; dsDNA, one strand shown. The essentials: as §1

Test [13] has as its target T8, ETS2 (Homo sapiens, UniProt P15036 1-469).
T8 sequence: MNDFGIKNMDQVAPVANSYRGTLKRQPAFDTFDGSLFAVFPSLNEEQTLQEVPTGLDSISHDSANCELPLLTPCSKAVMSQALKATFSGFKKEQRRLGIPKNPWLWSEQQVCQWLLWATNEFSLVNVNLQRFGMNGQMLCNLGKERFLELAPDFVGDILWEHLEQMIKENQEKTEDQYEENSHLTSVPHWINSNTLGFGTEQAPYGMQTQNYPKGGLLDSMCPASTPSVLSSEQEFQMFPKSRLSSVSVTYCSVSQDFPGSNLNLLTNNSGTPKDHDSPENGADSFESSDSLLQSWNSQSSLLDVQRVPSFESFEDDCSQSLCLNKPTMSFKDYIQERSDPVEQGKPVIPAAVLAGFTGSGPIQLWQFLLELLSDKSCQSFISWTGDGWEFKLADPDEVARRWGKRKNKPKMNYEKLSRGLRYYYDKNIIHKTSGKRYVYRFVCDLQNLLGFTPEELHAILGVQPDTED
The following applies: protein: recombinant; tags: N-terminal GST; dsDNA, one strand shown. The essentials: as §1

Test [14] has as its target T9, SPDEF (Homo sapiens, UniProt O95238 1-335).
T9 sequence: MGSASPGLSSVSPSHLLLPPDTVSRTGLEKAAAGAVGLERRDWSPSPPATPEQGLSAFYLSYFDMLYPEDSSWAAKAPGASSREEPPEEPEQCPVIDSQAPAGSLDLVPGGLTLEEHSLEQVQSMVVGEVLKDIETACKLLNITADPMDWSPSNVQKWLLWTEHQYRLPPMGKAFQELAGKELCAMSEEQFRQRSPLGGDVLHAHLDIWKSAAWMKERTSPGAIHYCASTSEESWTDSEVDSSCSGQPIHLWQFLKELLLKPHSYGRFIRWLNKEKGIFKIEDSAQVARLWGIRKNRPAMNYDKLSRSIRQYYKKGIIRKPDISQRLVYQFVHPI
The following applies: protein: recombinant; tags: N-terminal GST; dsDNA, one strand shown. The essentials: as §1

Test [15] concerns the target T10, ETV7 (Homo sapiens, UniProt Q9Y603 1-341).
T10 sequence: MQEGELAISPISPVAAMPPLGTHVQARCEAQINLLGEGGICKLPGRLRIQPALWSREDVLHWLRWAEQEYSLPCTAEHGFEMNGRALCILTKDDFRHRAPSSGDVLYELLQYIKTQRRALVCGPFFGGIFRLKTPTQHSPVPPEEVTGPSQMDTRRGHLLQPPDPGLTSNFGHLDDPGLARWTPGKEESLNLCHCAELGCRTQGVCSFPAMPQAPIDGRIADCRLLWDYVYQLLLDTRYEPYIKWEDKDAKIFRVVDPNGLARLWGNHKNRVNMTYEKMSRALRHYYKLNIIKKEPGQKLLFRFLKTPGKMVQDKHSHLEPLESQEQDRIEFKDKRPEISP
The following applies: protein: recombinant; tags: N-terminal GST; dsDNA, one strand shown. In a few lines: as §1

The target in test [16] is T11, ELF5 (Homo sapiens, UniProt Q9UKW6-2 1-255).
T11 sequence: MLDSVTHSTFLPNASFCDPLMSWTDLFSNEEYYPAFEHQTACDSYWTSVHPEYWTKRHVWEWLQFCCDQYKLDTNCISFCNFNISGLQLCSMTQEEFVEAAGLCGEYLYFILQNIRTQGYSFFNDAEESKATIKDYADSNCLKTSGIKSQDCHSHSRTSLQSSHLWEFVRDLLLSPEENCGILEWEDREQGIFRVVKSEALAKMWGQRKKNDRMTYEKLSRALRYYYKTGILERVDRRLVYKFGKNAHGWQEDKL
Particulars: protein: recombinant; tags: N-terminal GST; dsDNA, one strand shown. In a few lines:
as §1

For test [17], the target named is T12, ETV3 (Homo sapiens, UniProt P41162-2 1-143).
T12 sequence: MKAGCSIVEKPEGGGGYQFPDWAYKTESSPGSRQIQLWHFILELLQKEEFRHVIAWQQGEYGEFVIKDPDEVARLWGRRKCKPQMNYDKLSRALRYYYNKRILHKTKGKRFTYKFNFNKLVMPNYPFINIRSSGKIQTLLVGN
Particulars: protein: recombinant; tags: N-terminal GST; dsDNA, one strand shown. The essentials: as §1

For test [18], the target named is ETV6 (Homo sapiens, UniProt P41212 1-452). Particulars: protein: recombinant; tags: N-terminal GST; dsDNA, one strand shown. The essentials:
as §1

Chain of ELF4 (Q99607 whole entry): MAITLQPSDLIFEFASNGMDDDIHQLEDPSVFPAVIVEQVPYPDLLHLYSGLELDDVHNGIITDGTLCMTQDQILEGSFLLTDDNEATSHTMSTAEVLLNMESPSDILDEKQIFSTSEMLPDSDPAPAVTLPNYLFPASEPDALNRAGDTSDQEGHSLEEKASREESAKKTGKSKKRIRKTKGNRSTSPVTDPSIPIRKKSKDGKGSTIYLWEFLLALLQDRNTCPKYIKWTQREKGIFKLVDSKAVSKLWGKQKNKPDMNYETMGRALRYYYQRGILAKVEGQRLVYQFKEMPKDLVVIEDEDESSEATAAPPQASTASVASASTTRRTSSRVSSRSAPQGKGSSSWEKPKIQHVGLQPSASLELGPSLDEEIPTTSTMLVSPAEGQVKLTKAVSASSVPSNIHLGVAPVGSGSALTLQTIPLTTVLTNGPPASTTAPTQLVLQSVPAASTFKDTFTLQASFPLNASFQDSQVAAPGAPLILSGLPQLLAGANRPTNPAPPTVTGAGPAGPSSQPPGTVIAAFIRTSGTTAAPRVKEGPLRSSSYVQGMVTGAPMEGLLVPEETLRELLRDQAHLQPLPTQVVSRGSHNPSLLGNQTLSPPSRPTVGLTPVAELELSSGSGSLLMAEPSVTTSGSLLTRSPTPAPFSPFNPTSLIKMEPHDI
Chain of CRX (O43186 whole entry): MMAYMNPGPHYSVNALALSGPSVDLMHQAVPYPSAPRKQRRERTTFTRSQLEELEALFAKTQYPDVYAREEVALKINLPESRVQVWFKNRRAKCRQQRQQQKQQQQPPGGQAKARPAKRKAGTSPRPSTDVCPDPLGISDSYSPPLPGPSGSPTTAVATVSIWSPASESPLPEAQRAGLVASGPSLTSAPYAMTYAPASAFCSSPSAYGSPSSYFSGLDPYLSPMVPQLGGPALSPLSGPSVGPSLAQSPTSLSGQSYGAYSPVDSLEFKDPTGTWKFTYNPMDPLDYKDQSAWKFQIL
Chain of ETV1 (P50549 whole entry): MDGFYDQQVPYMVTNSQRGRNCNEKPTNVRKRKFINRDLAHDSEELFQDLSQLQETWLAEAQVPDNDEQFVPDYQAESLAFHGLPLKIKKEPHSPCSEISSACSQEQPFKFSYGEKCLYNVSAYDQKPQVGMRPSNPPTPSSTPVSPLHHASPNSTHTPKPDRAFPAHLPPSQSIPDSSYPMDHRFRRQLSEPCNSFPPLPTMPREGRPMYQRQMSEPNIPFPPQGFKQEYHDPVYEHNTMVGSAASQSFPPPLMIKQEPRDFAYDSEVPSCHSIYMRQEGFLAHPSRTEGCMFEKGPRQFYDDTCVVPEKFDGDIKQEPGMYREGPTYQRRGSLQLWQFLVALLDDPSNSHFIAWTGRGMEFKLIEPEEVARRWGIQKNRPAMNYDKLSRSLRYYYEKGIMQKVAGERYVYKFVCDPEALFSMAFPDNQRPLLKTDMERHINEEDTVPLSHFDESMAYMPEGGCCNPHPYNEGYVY
Chain of ETV5 (P41161 whole entry): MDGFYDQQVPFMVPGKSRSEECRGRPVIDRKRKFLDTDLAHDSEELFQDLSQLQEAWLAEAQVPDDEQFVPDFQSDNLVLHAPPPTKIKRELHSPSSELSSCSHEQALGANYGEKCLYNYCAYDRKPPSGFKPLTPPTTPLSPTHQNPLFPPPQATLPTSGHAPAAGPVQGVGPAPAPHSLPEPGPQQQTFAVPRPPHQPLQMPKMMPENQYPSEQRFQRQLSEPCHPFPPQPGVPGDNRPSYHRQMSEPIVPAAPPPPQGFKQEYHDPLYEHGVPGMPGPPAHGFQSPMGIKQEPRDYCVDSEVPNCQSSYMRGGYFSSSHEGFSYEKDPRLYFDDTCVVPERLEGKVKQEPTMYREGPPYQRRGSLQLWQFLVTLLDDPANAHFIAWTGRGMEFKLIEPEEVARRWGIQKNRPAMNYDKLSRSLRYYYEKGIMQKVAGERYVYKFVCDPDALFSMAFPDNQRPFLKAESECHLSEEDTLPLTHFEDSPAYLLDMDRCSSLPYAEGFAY
Chain of HSF1 (Q00613 whole entry): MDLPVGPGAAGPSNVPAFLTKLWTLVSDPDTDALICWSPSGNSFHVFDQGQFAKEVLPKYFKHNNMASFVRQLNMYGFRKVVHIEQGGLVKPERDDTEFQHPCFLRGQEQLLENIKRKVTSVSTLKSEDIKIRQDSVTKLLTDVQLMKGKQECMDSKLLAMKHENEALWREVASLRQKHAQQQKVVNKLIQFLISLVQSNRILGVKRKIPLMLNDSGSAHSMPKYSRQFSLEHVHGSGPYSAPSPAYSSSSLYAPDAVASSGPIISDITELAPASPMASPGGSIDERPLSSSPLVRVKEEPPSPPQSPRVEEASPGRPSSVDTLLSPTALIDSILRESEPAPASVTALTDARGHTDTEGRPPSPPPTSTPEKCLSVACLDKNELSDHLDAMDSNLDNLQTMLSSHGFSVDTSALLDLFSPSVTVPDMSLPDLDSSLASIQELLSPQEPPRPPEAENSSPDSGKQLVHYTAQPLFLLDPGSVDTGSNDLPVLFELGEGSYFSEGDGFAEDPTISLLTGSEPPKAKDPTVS
Chain of ETV6 (P41212 whole entry): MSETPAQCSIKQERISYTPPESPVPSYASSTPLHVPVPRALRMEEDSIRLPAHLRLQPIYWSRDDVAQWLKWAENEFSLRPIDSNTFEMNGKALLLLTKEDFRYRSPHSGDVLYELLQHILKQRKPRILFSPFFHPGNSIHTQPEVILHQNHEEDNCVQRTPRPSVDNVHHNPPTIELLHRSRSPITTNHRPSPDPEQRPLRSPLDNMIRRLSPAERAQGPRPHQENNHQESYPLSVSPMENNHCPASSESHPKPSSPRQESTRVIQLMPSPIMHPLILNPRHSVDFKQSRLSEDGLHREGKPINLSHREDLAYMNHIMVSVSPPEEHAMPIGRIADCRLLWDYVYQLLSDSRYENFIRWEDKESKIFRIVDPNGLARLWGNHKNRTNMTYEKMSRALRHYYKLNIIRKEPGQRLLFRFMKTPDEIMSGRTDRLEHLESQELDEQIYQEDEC

In the case of CTCTAG, the binding signal in test [1] is 1.25 fold enrichment (6-mer frequency, TF over GST control); in test [2], 1.3 fold enrichment (6-mer frequency, TF over GST control); in [3], 2.39 fold enrichment (6-mer frequency, TF over GST control); in test [4] it was 1.37 fold enrichment (6-mer frequency, TF over GST control); in test [5], 1.32 fold enrichment (6-mer frequency, TF over GST control); in [6], 1.31 fold enrichment (6-mer frequency, TF over GST control). Besides, the binding signal in test [7] is 1.12 fold enrichment (6-mer frequency, TF over GST control); in test [8] it was 1.1 fold enrichment (6-mer frequency, TF over GST control); in [9], 1.46 fold enrichment (6-mer frequency, TF over GST control); in test [10], 1.16 fold enrichment (6-mer frequency, TF over GST control); in test [11], 1.31 fold enrichment (6-mer frequency, TF over GST control); in test [12], 1.28 fold enrichment (6-mer frequency, TF over GST control). Moreover, the binding signal in [13] was 1.26 fold enrichment (6-mer frequency, TF over GST control); in test [14], 1.24 fold enrichment (6-mer frequency, TF over GST control); in [15], 1.27 fold enrichment (6-mer frequency, TF over GST control); in [16], 1.22 fold enrichment (6-mer frequency, TF over GST control); in test [17], 1.4 fold enrichment (6-mer frequency, TF over GST control); in test [18], 1.34 fold enrichment (6-mer frequency, TF over GST control).
